# Test results: PubChem BioAssay (NCATS)
# Results filed as inconclusive are left out. Unmarked numbers belong to inactive results. Calls come from the whole dose curve; as a rule, active = well fitted inhibition curve with a large enough effect; inconclusive = small, poorly fitted or top-dose-only effect; inactive = flat fitted curve, though single readings scatter.
# Target: Aldehyde dehydrogenase, mitochondrial (Homo sapiens) (UniProt P05091)
# Test: qHTS for Inhibitors of the Aldehyde Dehydrogenase Family (ALDH2) Primary screen (AID 2061308);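 note: plate controls were vehicle for no effect and reference inhibitor for full effect; nearly all actives have a fitted effect of over 55% in size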
# Conditions: ALDH2 enzyme inhibition qHTS, 1536-well; series mostly up to 56 µM; activity change, negative = inhibition: at the top concentration
row,SMILES,"activity change, negative = inhibition"
1,COc1cccc(NS(=O)(=O)c2ccc(C)cc2)c1C(=O)Nc1nc(-c2ccccc2)cs1,-4.62%
2,O=C1c2ccccc2C(=O)N1c1cnc2ccccc2c1,-2.28%
3,C=C1C(=O)O[C@H]2/C=C(/C)[C@@H](OC(C)=O)C/C=C(\C)C[C@@H](OC(=O)/C(=C/C)COC(=O)/C(=C/C)CO)[C@@H]12,2.37% [at 28 µM]
4,N[C@@H](Cc1ccc(OS(=O)(=O)c2ccccn2)cc1)C(=O)N1CCN(c2ccccc2)CC1,-0.52%
5,Cc1cc(C)nc(NC(=S)N2CCN(c3cccc([N+](=O)[O-])c3)CC2)c1,-12.9%
6,CCc1nn2c(=O)cc(N3C(C)CNCC3C)nc2s1 (stereo not given),1.07%
7,Cc1ccc(NS(=O)(=O)c2ccc3c(c2)N(C)C(=O)CO3)cc1C,4.26%
8,Cc1ccc(S(=O)(=O)Nc2ccccc2C(=O)Nc2nc(-c3ccccc3)c(C)s2)cc1,-11%
9,O=C(c1ccccc1O)N(Cc1ccccc1)Cc1cccs1,-0.858%
10,Cc1cc(C)cc(Cn2ncc3c4sc(C)cc4n(C)c3c2=O)c1,-8.36%
11,CCC(C)/C=C(C)/C=C/C1=CC2=C(Cl)C(=O)C(C)(OC(C)=O)C(=O)C2(O)C(OC)O1 (stereo not given),-17.1% [at 28 µM]
12,Cc1nc(N2CCOCC2)c2nc(-c3ccccc3)n(CCCN3CCCCC3C)c2n1 (stereo not given),1.72%
13,CC1=CC2/C=C(\C)CCC(O)C(=O)C(O)CC(=O)C23C(=O)NC(CC(C)C)C3C1C (stereo not given),2.51% [at 28 µM]
14,Clc1ccccc1CSc1nc2ncc(Br)cc2[nH]1,-12.1%
15,Cc1ccc(-c2csc(NC(=O)c3ccncc3NS(=O)(=O)c3ccc(C)cc3)n2)cc1,3.24%
16,O=C(Nc1nc(-c2ccccc2)cs1)c1ccncc1NS(=O)(=O)c1cccnc1,-7.57%
17,CCCn1c(-c2ccc(F)cc2)nc2c(NC3CC4CCC(C3)N4C)nc(C)nc21 (stereo not given),3.6%
18,COc1ccc(C(=O)Nc2ccc(-c3nc4ccccc4[nH]3)cc2)cc1C(F)(F)F,3.52%
19,COc1ccc2c(c1)Oc1nc(-c3ccc(C)cc3)nc(SCC(=O)Nc3cccc(C(=O)O)c3)c1C2,5.9%
20,COc1ccc(C(=O)Nc2ccc(-c3nc4ccccc4[nH]3)cc2)cc1Br,0.0703%

row,SMILES,"activity change, negative = inhibition"
1,Cc1ccnc(NC(=S)N2CC3CN(c4ncc(C(F)(F)F)cc4Cl)CC3C2)c1 (stereo not given),-11%
2,O=[S+]([O-])(Nc1ccc(-c2nc3ccccc3[nH]2)cc1)c1ccc2c(c1)CCO2,0.446%
3,O=[S+]([O-])(Nc1nccs1)c1ccc(NCc2ccc(Cl)c(Cl)c2)cc1,12.2%
4,N#Cc1c(-c2ccccc2C(F)(F)F)nc2ccccc2c1NCc1ccc(-c2cccnc2)cc1,-5.69%
5,COc1cccc(C2c3c(ncn(-c4ccccn4)c3=N)Oc3ccc4ccccc4c32)c1 (stereo not given),-8.88%
6,CCC[C@@H]1C[C@@H](C(=O)N[C@H](C(C)Cl)[C@H]2O[C@H](SC)[C@H](O)[C@@H](O)[C@H]2O)N(C)C1 (stereo not given in full),2.37%
7,Cc1ccc(NS(=O)(=O)c2ccc3c(c2)CCC(=O)N3)cc1C,1.15%
8,CC(=O)c1cccc(NC(=O)c2cnn3c(C)cc(C)nc23)c1,9.72%
9,Cc1cc2c(s1)c1cnn(Cc3ccc(C)c(F)c3F)c(=O)c1n2C,1.68%
10,COc1cc(O)c(C(CC(=O)N2CCC(Cc3ccccc3)CC2)c2ccc(C)cc2)c(OC)c1 (stereo not given),-28.5% [at 114 µM]
11,Cc1cccc(-c2csc3ncnc(Sc4nnnn4C)c23)c1,-1.87%
12,CN(CCC1CCCO1)c1ncnc2ccc(-c3ccc4c(c3)OCO4)cc12 (stereo not given),15.3%
13,Clc1cccc(-c2nc(-c3ccc(-c4nn[nH]n4)cc3)no2)c1,-17.3%
14,Cc1cc(C)nc(NC(=S)N2CCN(c3ccc(F)c(F)c3F)CC2)c1,-7.55%
15,Cc1cnccc1-c1nc(Nc2ccc(F)c(F)c2)c2ccccc2n1,-0.47%
16,CCCCNc1nc(C)nc2c1nc(-c1ccccc1)n2CC1CCN(C)CC1,20.9%
17,N#Cc1nc(Nc2cccc(-c3ccccc3)c2)nc(NC2CCCC2)n1,0.707%
18,O=C(Cc1ccc(Cl)c(Cl)c1)Nc1ccc([S+](=O)([O-])Nc2cccc([N+](=O)[O-])c2)cc1,-5.5%
19,O=C1c2ccccc2C(=O)N1c1cncc2ccccc12,-1.9%
20,COc1c(Cl)cccc1NC(=O)c1c(NC(=O)Cc2ccccc2)sc2c1CCCC2,0.827%
